Measured values from PubChem BioAssay AID485290 (National Center for Advancing Translational Sciences (NCATS), 2010).
Several values for one entry are separate records, joined by “and”; a condition that tells them apart may be missing. Equal values may be shown once. About 990 (0.28%) of roughly 350,000 compounds were called active. Inconclusive results (about 2%) are left out. Calls follow the shape of the dose curve; as a rule, active = well fitted inhibition curve with a large enough effect; inconclusive = small, poorly fitted or top-dose-only effect; inactive = no such curve, though single readings can be large or run the other way. What follows is part of a selection rich in actives, with near analogues and random picks from the rest. Where a structure was tested more than once in an assay, its records may differ in their call.

Target: Tyrosyl-DNA phosphodiesterase 1 (Homo sapiens) (UniProt Q9NUW8)
Assay: qHTS Assay for Inhibitors of Tyrosyl-DNA Phosphodiesterase (TDP1); also: nearly all actives have a fitted effect of over 40% in size
Details: recombinant TDP1, AlphaScreen DNA substrate cleavage; series mostly up to 130 µM; activity change, negative = inhibition: at the top concentration
Description: NIH Molecular Libraries Probe Production Network [MLPCN]
NIH Chemical Genomics Center [NCGC]
Assay Provider: Yves Pommier and Christophe Marchand, National Cancer Institute
Assay Title: qHTS Assay for Inhibitors of Tyrosyl-DNA Phosphodiesterase (TDP1); also: nearly all actives have a fitted effect of over 40% in size
Human tyrosyl-DNA phosphodiesterase I (Tdp1) is a rational anticancer target because this enzyme is involved in the repair of DNA lesions created by the trapping of human DNA topoisomerase I (Top1) following treatment by anticancer agents such as camptothecins. Recombinant Tdp1 was expressed and purified from E. coli in the laboratory (Anthony et al, Nucleic Acids Research, 2007, Vol. 35, 4474-4484). A Tdp1 DNA substrate bearing a 5' biotin and a 3' phospho-tyrosine was obtained by custom synthesis. This oligonucleotidic DNA substrate was subsequently coupled to a fluorescein isothiocyanate (FITC) group via the free amino group present on the phospho-tyrosine. Tdp1 was screened against the NCGC small molecule library using the AlphaScreen (AS) detection method in which a streptavidin donor AS bead is bound at the 5' end and an anti-FITC AS acceptor bead is bound at the 3' end of the DNA oligonucleotidic substrate. In the presence of Tdp1, the enzyme cleaves the tyrosine-FITC group, leaving a 3' end phosphate on the DNA substrate. This cleavage reaction results in a loss of signal in AS.
[1] 3 ul of buffer is dispensed in columns 3 & 4 as negative control (no enzyme and maximum signal),
[2] 3 ul of enzyme (1 nM final) is dispensed in columns 1,2, 5-48,
[3] 1 ul of substrate (15 nM final) is dispensed throughout the plate,
[4] 1 ul of AS donor/acceptor bead mix (10 ug/ml final) is dispensed throughout the plate
3 ul of Tdp1 enzyme is dispensed to 1536-well Kalypsys black solid bottom plates. Compounds and controls (23 nl) are transferred via Kalypsys Pin Tool. The plates are incubated for 15 min at room temperature, and then 1 ul of substrate is added to start the reaction. After 5 min incubation at room temperature, 1 ul of AS donor/acceptor bead mix is added and the plates are further incubated for 10 min at room temperature. The detection is then performed on a PerkinElmer Envision reader.
% is scaled to controls: 0 for no effect and ±100 for the full control effect; potency is read from the fitted curve at half-maximal effect.

Chain of Tyrosyl-DNA phosphodiesterase 1 (Homo sapiens) (Q9NUW8 whole entry, looked up): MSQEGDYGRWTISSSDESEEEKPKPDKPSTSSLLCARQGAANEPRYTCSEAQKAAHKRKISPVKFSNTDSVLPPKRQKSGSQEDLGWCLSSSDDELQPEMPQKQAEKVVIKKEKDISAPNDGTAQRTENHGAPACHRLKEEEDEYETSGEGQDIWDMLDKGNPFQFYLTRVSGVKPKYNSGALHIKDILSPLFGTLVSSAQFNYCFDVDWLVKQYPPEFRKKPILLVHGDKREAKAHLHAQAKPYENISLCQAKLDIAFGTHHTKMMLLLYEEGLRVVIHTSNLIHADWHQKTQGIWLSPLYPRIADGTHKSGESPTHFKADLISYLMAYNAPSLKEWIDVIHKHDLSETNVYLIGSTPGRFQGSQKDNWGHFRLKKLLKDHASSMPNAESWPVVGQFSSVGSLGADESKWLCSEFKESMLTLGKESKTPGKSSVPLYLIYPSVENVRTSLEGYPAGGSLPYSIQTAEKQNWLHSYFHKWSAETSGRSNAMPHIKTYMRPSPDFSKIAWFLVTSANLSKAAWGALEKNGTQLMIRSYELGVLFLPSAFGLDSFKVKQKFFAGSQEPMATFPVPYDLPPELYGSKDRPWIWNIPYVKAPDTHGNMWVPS

SMILES | activity change, negative = inhibition | Potency
C=CCNC(=O)c1ccc2nc(-c3ccco3)c(-c3ccco3)nc2c1 | -9.19% (inactive) | 
C=CC(COCc1ccccc1)N(Cc1ccccc1)S(=O)(=O)c1ccccc1Br (centres undefined) | -12.1% (inactive) | 
COc1cccc(C(=O)NC2CCN(C#N)CC2)c1 | 1.27% (inactive) | 
O=C(O)c1ccc2c(c1)N(Cc1ccc(F)cc1)C(=O)c1ccccc1S2=O (centres undefined) | 2.6% (inactive) | 
CCc1nc(-c2cc(S(=O)(=O)N3CCN(c4ccc(OC)cc4)CC3)ccc2OC)no1 | 0% (inactive) | 
CC1(C)CCc2cc(S(=O)(=O)N3CCN(c4nc(-c5cccs5)nc5ccccc45)CC3)ccc2O1 | 1.18% (inactive) | 
Cc1cccc(N2CCN(C(=O)c3ccc4c(c3)CCN4S(=O)(=O)c3ccccc3)CC2)c1C | 6.98% (inactive) | 
COc1ccc(NC(=O)c2sc3nc[nH]c(=O)c3c2C)cc1 | 5.5% (inactive) | 
CCCCNc1ccc(-c2nc(-c3ccncc3)no2)cc1[N+](=O)[O-] | 0% (inactive) | 
N#CN1CCC(NS(=O)(=O)c2cccc(F)c2)C1 (centres undefined) | -0.0717% (inactive) | 
OC[C@@H]1O[C@H](n2cnc3c(SCc4ccccc4)ncnc32)[C@H](O)[C@H]1O | 3.08% (inactive) | 
Fc1ccccc1Oc1ncnc2c1oc1ccccc12 | -2.45% (inactive) | 
Cc1cc(=O)oc2cc(NC(=O)C(C)Oc3ccccc3)ccc12 (centres undefined) |  | 56.2 µM (active)
COc1cccc(Cn2c(SCc3ccc(C(=O)N4CCC(C)CC4)cc3)nc3ccncc32)c1 | 5.06% (inactive) | 
COc1ccc(C(=O)N(Cc2ccccc2)Cc2ccc(OC)c(COc3ccc(NC(C)=O)cc3)c2)c(O)c1 | -3.45% (inactive) | 
COc1ccc(N2C(=O)CSC23C(=O)N(Cc2cccc(F)c2)c2ccccc23)cc1Cl (centres undefined) | 5.63% (inactive) | 
O=C(O)CCC(=O)N(Cc1cccs1)Cc1cccs1 |  | 70.8 µM (active)
Cc1cc(C)c2oc(-c3cccc(NC(=O)c4cccc(F)c4)c3C)nc2c1 | 5.81% (inactive) | 
Cc1ccc(Nc2nc(N)nc(CN3CCN(Cc4ccccc4)CC3)n2)cc1Cl | 6.79% (inactive) | 
Cc1ccc(Nc2nc(N3CCOCC3)nc(N3CCOCC3)n2)cc1Cl |  | 22.4 µM (active)
Cc1cc(C)cc(C(=O)NC2C(=O)N3C(C(=O)O)=C(CSc4nnc(C)s4)CSC23)c1 (centres undefined) | -8.05% (inactive) | 
COc1ccc(S(=O)(=O)NCC(c2ccc(N(C)C)cc2)N2CCc3ccccc32)cc1OC (centres undefined) | 13.8% (inactive) | 
O=C(Nc1nc(-c2cccnc2)cs1)c1ccccc1F | -1.15% (inactive) | 
Cc1ccc2ccc3c(c2n1)NS(=O)(=O)c1ccccc1-3 | 3.91% (inactive) | 
O=C1CCCC2=C1[C@@]1(CCC(c3ccccc3)C1)N=C(Nc1nc3ccccc3o1)N2 (some centres undefined) |  | inactive

SMILES | activity change, negative = inhibition | Potency
COc1cccc(NC(=O)C(=O)NCC(c2ccc3c(c2)OCO3)N2CCN(C)CC2)c1 (centres undefined) | 4.4% (inactive) | 
COc1ccc(C2Nc3ccccc3C(=O)N2Cc2ccc(Cl)cc2)cc1COc1ccc(NC(C)=O)cc1 (centres undefined) | -0.0444% (inactive) | 
Cc1ccc(Cl)cc1NC(=O)C(C)n1nnc2sc(-c3ccccc3)cc2c1=O (centres undefined) | 2.33% (inactive) | 
CN(C)Cc1cn(-c2ccccc2)nc1-c1ccccc1 | 0.719% (inactive) | 
O=C(Nc1cccc2cccnc12)C(F)(F)F | -5.28% (inactive) | 
O=C(Nc1nnc(-c2ccc(Cl)cc2)o1)c1ccccc1Br | 9.8% (inactive) | 
Oc1ccc(Cl)cc1C1C=C(c2ccc3c(c2)OCO3)NC(c2ccc(F)c(Br)c2)N1 (centres undefined) | 1.96% (inactive) | 
CO/N=C(\C(=O)N[C@@H]1C(=O)N2C(C(=O)O)=C(COC(C)=O)CS[C@H]12)c1csc(N)n1 (stereo in doubt) |  | inactive and 10 µM (active) and 20 µM (active)
N#CN1CCC(NC(=O)c2ccc(F)cc2)CC1 | 0.796% (inactive) | 
Cc1ccc(-c2nc3ccccn3c2Nc2ccc(F)cc2)o1 | 4.27% (inactive) | 
COc1ccc(C2Nc3ccccc3C(=O)N2Cc2ccco2)cc1COc1cccc(NC(C)=O)c1 (centres undefined) | -0.885% (inactive) | 
CN(CCOc1ccccc1)C(=O)c1cc(-c2ccco2)nc2ccccc12 | -10% (inactive) | 
Cc1ccc(OCc2cc(C(=O)N(C)CCc3ccccc3)no2)cc1C |  | 50.1 µM (active)
COc1cccc(OC2=NS(=O)(=O)c3ccccc32)c1 | 2.37% (inactive) | 
O=C1N/C(=C/c2cccn2-c2ccccc2)C(=O)N1c1cccc(Cl)c1 | 2.82% (inactive) | 
Cc1ccc(C(=O)COC(=O)C(Cc2c[nH]c3ccccc23)NC(=O)c2ccc(Br)cc2)cc1 (centres undefined) | 0.948% (inactive) | 
O=S(=O)(c1ccc2c(c1)OCCCO2)N1CCN(S(=O)(=O)c2c(F)cccc2F)CC1 | -2.34% (inactive) | 
Cc1ccc2nc(-c3ccc(O)cc3)c(Nc3ccc4c(c3)OCO4)n2c1 | 6.98% (inactive) | 
COc1ccc(NC(=O)CSc2nc3ccccc3[nH]2)cc1 | 1.95% (inactive) | 
Cc1ccc2nc(-c3ccncc3)cc(C(=O)Nc3ccc(OC(F)F)cc3)c2c1 |  | 50.1 µM (active)
COc1ccc(C(=O)Nc2cccc(C(=O)OCc3cc(=O)n4c5c(sc4n3)CCCC5)c2)cc1 | 1.25% (inactive) | 
CNS(=O)(=O)c1cccc(C(=O)OCC(=O)N2c3ccccc3NC(=O)C2(C)C)c1 |  | 31.6 µM (active)
CCOC(=O)N1CCc2c(sc(NCc3cccc(F)c3)c2C(=O)Nc2ccccc2OCC)C1 | 6.63% (inactive) | 
Cc1ccccc1NC(=O)CN1C(=O)N/C(=C\c2cccn2-c2cccc(C(=O)O)c2)C1=O |  | 1.41 µM (active)
